Among all 59,000 compounds or so, about 6,500 (11%) were called active. Inconclusive results (about 15%) are left out. No stated cut-off is given here; in the data, active means max dye-equivalent concentration above about 10 nM; inconclusive means mostly about 1.1 nM to 9.6 nM; inactive means weaker than that. Only a selection was taken, and actives are over-represented in it overall.

A short description of the assay: qHTS Assay for Spectroscopic Profiling in A350 Spectral Region. The note with it: Compound autofluorescence, 340/450 nm, Alexa 350 dye-equivalents; stronger effect = higher value. For orientation: In qHTS, concentration-response curves come from the screen itself.
`O=C(Nc1nc2ccc(S(=O)(=O)N3CCCC3)cc2s1)C1CCCO1` (stereo not drawn): the max dye-equivalent concentration result is “inactive”.
Then `Oc1c(Br)cc(CN(Cc2cc(Br)c(O)c(Br)c2)C2CCCCC2)cc1Br`, with “inactive”.
For `CCCCCN(C(=O)NC(=O)Nc1ccccc1OC)S(C)(=O)=O` the value was “inactive”.
Then `COc1ccc(C2=CC(c3cccc(OC)c3)n3nnnc3N2)cc1` (stereo not drawn), with 15 nM (active).
`CCn1nc(NC(=O)c2ccco2)c2cc3ccc(C)cc3nc21`: the max dye-equivalent concentration is 86 nM (active).
Then `Cn1c(SCC(=O)OC2CCCCC2)nnc1-c1ccc(S(=O)(=O)N2CCCC2)cc1`, with “inactive”.
For `O=C(Nc1ccccc1F)C1C2C=CC3(O2)C1C(=O)N(c1cccnc1)C3C(=O)NC1CCCCC1` (stereo not drawn) the value was “inactive”.
Take `Cn1c(=O)c2c(nc(N3CCCCCC3)n2CC(O)COc2ccc(Cl)cc2)n(C)c1=O` (stereo not drawn): the max dye-equivalent concentration is 49 nM (active).
Then `COc1ccc(NC(=O)N2CC3(CCN(C(C)=O)CC3)C2)cc1`, with “inactive”; and `CCCS(=O)(=O)N1CCC(C(=O)NCCc2ccc(OC)c(OC)c2)CC1`, with “inactive”.
Consider `COc1ccc(OC)c(NC(=O)Cn2c(=O)oc3ccccc32)c1`, for which the max dye-equivalent concentration result was “inactive”.
For `CCOC(=O)c1c(C)c(C(=O)NCCc2ccc(S(N)(=O)=O)cc2)c(C)n1CC` the value was “inactive”.
For `CC12CCC(C(=O)N3CCN(c4ncccn4)CC3)(c3nc4ccccc4nc31)C2(C)C` (stereo not drawn) the value was “inactive”.
Take `CC1=C(C(=O)OC2CCCCC2)C(c2cccnc2)n2ncnc2N1` (stereo not drawn): the max dye-equivalent concentration entry was “inactive”.
Then `O=S(=O)(c1ccc(Sc2nnc3ccccn23)nc1)N1CCOCC1`, with “inactive”; and `Cc1nc2cnc(N3CCN(C)CC3)nc2n(C[C@H]2CCCO2)c1=O`, with 59 nM (active); and `COC(=O)[C@H](C)NC(=O)Nc1ccc(OC(F)(F)F)cc1`, with “inactive”.
For `COCCNc1ncnc2ccc(-c3ccccc3CN(C)C)cc12` the value was “inactive”.
As for `CCNc1nc(SCCOc2ccccc2)nc(N(C)C)n1`, the max dye-equivalent concentration entry was “inactive”.
Then `O=C(OCC(=O)N1CCCC1)c1ccco1`, with “inactive”; and `CN1CCN(C(=O)c2ccc(NS(=O)(=O)c3ccccc3)cc2)CC1`, with “inactive”; and `O=C(O)/C(=C/c1c(C(=O)O)[nH]c2cc(Cl)cc(Cl)c12)c1ccccc1`, with “inactive”.
For `O=C(Nc1ccc(Cl)cn1)Nc1cccs1` the value was “inactive”.
Then `CCCCCNC(=O)Cc1ccc(OC)cc1`, with “inactive”; and `Cc1nc2cnc(Oc3cccc(Cl)c3)nc2n(C2CC2)c1=O`, with “inactive”; and `CC1CCCC(NC(=O)CSc2nccn2C)C1C` (stereo not drawn), with “inactive”.
As to `CCc1ccc(-c2nnn(Cc3nc4ccccc4s3)n2)cc1`, the max dye-equivalent concentration entry is “inactive”.
For `COc1ccc(S(=O)(=O)N2CCN(c3ncnc4c(-c5ccccc5)nsc34)CC2)cc1` the value was 120 nM (active); for `Cc1ccc(C(C(=O)NC2CCCC2)N(Cc2ccco2)C(=O)CCC(=O)Nc2ccccn2)cc1` (stereo not drawn), “inactive”; for `CCOC(=O)c1[nH]c2ccc(OC)cc2c1NC(=O)N1CCOCC1`, 44 nM (active).
Then `COc1ccc(NC(=O)N2CC3(CCN(C(=O)c4cccn4C)CC3)C2)cc1`, with “inactive”.
Take `Cc1cccc(CNc2cc(-c3ccccc3Cl)ncn2)c1`: the max dye-equivalent concentration entry is “inactive”.
For `O=C(CSc1nnc(-c2ccncc2)n1C1CCCCC1)Nc1ccccc1` the value was “inactive”; for `COc1ccccc1NC(=O)C1=C(C)NC2=C(C(=O)CCC2)C1c1ccc(C)o1` (stereo not drawn), 16 nM (active); for `C[C@@H](N)[C@@H](C)Cc1ccccc1`, “inactive”.
Then `N#CC(C(=O)c1ccc(S(=O)(=O)N2CCCCCC2)cc1)c1nc2ccccc2[nH]1` (stereo not drawn), with 52 nM (active).
For `COc1ccc(OC)c(CNC(=O)C2CCCN(c3nc4ccccc4o3)C2)c1` (stereo not drawn) the value was “inactive”.
As for `Cc1ccc(-c2nnn(CC(=O)N(CCO)C(C(=O)NC(C)(C)C)c3ccncc3)n2)cc1` (stereo not drawn), the max dye-equivalent concentration result was “inactive”.
For `Cc1ccc(-n2c(SCC(=O)Nc3ccc4c(c3)OCO4)nnc2-c2ccoc2C)cc1` the value was “inactive”.
Then `O=C1CC(c2ccccc2)C(=O)N1c1cccc(O)c1` (stereo not drawn), with “inactive”; and `Cn1cc(-c2nc3cncnc3n(-c3ccccc3)c2=O)c2ccccc21`, with “inactive”.
For `COC(=O)c1ccc(NC(=O)C(C)N2C(=O)c3ccccc3C2=O)cc1` (stereo not drawn) the value was “inactive”; for `CCCc1cc(=O)n2[nH]c(SCc3ccccc3)nc2n1`, “inactive”.
As for `Cc1ccc2nc(NCCCNC(=O)c3cnccn3)c(C#N)cc2c1`, the max dye-equivalent concentration was 220 nM (active).
Turning to `CCOC(=O)c1cc2sccc2n1Cc1ccc(C#N)cc1`, the max dye-equivalent concentration entry was “inactive”.
Then `CCOC(=O)Cn1c(SC)nc2sc3c(c2c1=O)CC(C)(C)OC3`, with “inactive”.
Then `N#Cc1cccc(-c2ccc3ncnc(NCc4cccs4)c3c2)c1`, with “inactive”.
Consider `O=S(=O)(N1CCOCC1)N1CCN(c2ccccc2F)CC1`, for which the max dye-equivalent concentration entry was “inactive”.
`O=C(Cn1c(=S)nc2ccccn21)N1CCc2ccccc2C1`: the max dye-equivalent concentration result was “inactive”.
Then `Cc1nc2cnc(N3CCNCC3)nc2n(Cc2ccc(F)cc2)c1=O`, with 110 nM (active).
For `Cc1ccc2nc(CC(=O)c3ccc4ccccc4c3)c(=O)[nH]c2c1` the value was “inactive”; for `CCOC(=O)c1ccc(CS(=O)c2ccc(Cl)cc2)o1` (stereo not drawn), “inactive”.
For `Cc1cc(C)cc(NC(=O)N2CCC(NC(=O)c3ccc(F)cc3)CC2)c1` the value was “inactive”.

Source of the values: PubChem BioAssay AID590 (National Center for Advancing Translational Sciences (NCATS), 2007).
